PubChem BioAssay AID1159580 (chemical genetic matrix, 2015)
Where “and” joins values, the source holds several entries; their conditions need not be identical. Equal values may be shown once. Among all 5,500 compounds or so, about 2,000 (36%) were called active. Inconclusive results (about 18%) are left out. No stated cut-off is given here; in the data, active means normalized growth mostly below about 0.91 (no sharp cut-off); inconclusive means no clear call, values can overlap the other calls; inactive means mostly above about 0.92. The list shows a part of the results.

Experiment: chemical genetic growth profiling, strain panel (AID 1159580);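 further: tested at 20 µM; growth read once vehicle control cultures reached saturation at 30 °C; 1 = growth at the plate median or of vehicle wells; lower values mean less growth of the strain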
Conditions: growth OD

Measured: normalized growth

O=c1c(O)c(-c2cc(O)c(O)c(O)c2)oc2cc(O)cc(O)c12
active: S. cerevisiae deletion strains, locus YGR229C, strain SMI1, active compounds read low 0.416 | S. cerevisiae deletion strains, locus YNL322C, strain KRE1, active compounds read low 0.898
inactive: S. cerevisiae deletion strains, locus YAL040C, strain CLN3, active compounds read low 1.07 | S. cerevisiae deletion strains, locus YBR021W, strain FUR4, active compounds read low 1.01 | S. cerevisiae deletion strains, locus YBR229C, strain ROT2, active compounds read low 1 | S. cerevisiae deletion strains, locus YCL029C, strain bik1, active compounds read low 1.02 | S. cerevisiae deletion strains, locus YCL061C, strain MRC1 (second series), active compounds read low 0.985 | S. cerevisiae deletion strains, locus YDL035C, strain GPR1, active compounds read low 0.972 | S. cerevisiae deletion strains, locus YDL074C, strain BRE1, active compounds read low 1.01 | S. cerevisiae deletion strains, locus YDL101C, strain DUN1, active compounds read low 1.03 | S. cerevisiae deletion strains, locus YDL185W, strain tfp1, active compounds read low 1.02 | S. cerevisiae deletion strains, locus YDL192W, strain arf1, active compounds read low 1.02 | S. cerevisiae deletion strains, locus YDR101C, strain arx1, active compounds read low 1 | S. cerevisiae deletion strains, locus YDR150W, strain NUM1, active compounds read low 1.02 | S. cerevisiae deletion strains, locus YDR162C, strain NBP2, active compounds read low 0.963 | S. cerevisiae deletion strains, locus YDR318W, strain mcm21, active compounds read low 1.01 | S. cerevisiae deletion strains, locus YDR363W, strain ESC2, active compounds read low 1.03 | S. cerevisiae deletion strains, locus YDR388W, active compounds read low 1.02 | S. cerevisiae deletion strains, locus YDR502C, strain sam2, active compounds read low 1 | S. cerevisiae deletion strains, locus YEL061C, strain CIN8, active compounds read low 1 | S. cerevisiae deletion strains, locus YER002W, strain NOP16, active compounds read low 1 | S. cerevisiae deletion strains, locus YER110C, active compounds read low 1.03 | S. cerevisiae deletion strains, locus YER155C, strain BEM2, active compounds read low 0.999 | S. cerevisiae deletion strains, locus YER167W, strain BCK2, active compounds read low 0.997 | S. cerevisiae deletion strains, locus YGL078C, strain dbp3, active compounds read low 1 | S. cerevisiae deletion strains, locus YGL086W, strain mad1, active compounds read low 1 | S. cerevisiae deletion strains, locus YGL248W, strain PDE1, active compounds read low 1.03 | S. cerevisiae deletion strains, locus YGR078C, strain PAC10, active compounds read low 0.959 | S. cerevisiae deletion strains, locus YGR135W, strain pre9, active compounds read low 0.998 | S. cerevisiae deletion strains, locus YGR252W, strain gcn5, active compounds read low 1 | S. cerevisiae deletion strains, locus YHR030C, strain SLT2, active compounds read low 1.01 | S. cerevisiae deletion strains, locus YHR079C, strain IRE1 (second series), active compounds read low 1.01 | S. cerevisiae deletion strains, locus YHR094C, strain hxt1, active compounds read low 1.03 | S. cerevisiae deletion strains, locus YHR129C, strain ARP1, active compounds read low 1.02 | S. cerevisiae deletion strains, locus YHR200W, strain rpn10, active compounds read low 1.02 | S. cerevisiae deletion strains, locus YIL066C, strain RNR3, active compounds read low 0.976 | S. cerevisiae deletion strains, locus YIL073C, strain SPO22, active compounds read low 1.03 | S. cerevisiae deletion strains, locus YIL125W, strain kgd1, active compounds read low 1.02 | S. cerevisiae deletion strains, locus YIR030C, strain dcg1, active compounds read low 1 | S. cerevisiae deletion strains, locus YJL095W, strain BCK1, active compounds read low 1.05 | S. cerevisiae deletion strains, locus YJL134W, strain LCB3, active compounds read low 1 | S. cerevisiae deletion strains, locus YJL168C, strain set2, active compounds read low 1.01 | S. cerevisiae deletion strains, locus YJL187C, strain SWE1 (second series), active compounds read low 1.05 | S. cerevisiae deletion strains, locus YJR043C, strain POL32, active compounds read low 0.965 | S. cerevisiae deletion strains, locus YJR075W, strain HOC1, active compounds read low 0.993 | S. cerevisiae deletion strains, locus YKL009W, strain mrt4, active compounds read low 0.996 | S. cerevisiae deletion strains, locus YKL068W, active compounds read low 1.01 | S. cerevisiae deletion strains, locus YKL085W, strain MDH1 (second series), active compounds read low 1 | S. cerevisiae deletion strains, locus YKL085W, strain MDH1, active compounds read low 1 | S. cerevisiae deletion strains, locus YKL190W, strain CNB1, active compounds read low 1.01 | S. cerevisiae deletion strains, locus YKR001C, strain vps1, active compounds read low 1.01 | S. cerevisiae deletion strains, locus YLR039C, strain RIC1, active compounds read low 1 | S. cerevisiae deletion strains, locus YLR058C, strain SHM2, active compounds read low 1.01 | S. cerevisiae deletion strains, locus YLR102C, strain apc9, active compounds read low 1.02 | S. cerevisiae deletion strains, locus YLR262C, strain YPT6, active compounds read low 0.997 | S. cerevisiae deletion strains, locus YLR268W, strain sec22, active compounds read low 1.03 | S. cerevisiae deletion strains, locus YLR330W, strain CHS5, active compounds read low 1.01 | S. cerevisiae deletion strains, locus YLR342W, strain FKS1 (second series), active compounds read low 1.04 | S. cerevisiae deletion strains, locus YLR371W, strain rom2, active compounds read low 1.01 | S. cerevisiae deletion strains, locus YLR418C, strain cdc73, active compounds read low 0.981 | S. cerevisiae deletion strains, locus YML016C, strain PPZ1, active compounds read low 1 | S. cerevisiae deletion strains, locus YML032C, strain rad52, active compounds read low 1 | S. cerevisiae deletion strains, locus YML124C, strain tub3, active compounds read low 1.01 | S. cerevisiae deletion strains, locus YMR078C, strain ctf18, active compounds read low 1.01 | S. cerevisiae deletion strains, locus YMR223W, strain ubp8, active compounds read low 1 | S. cerevisiae deletion strains, locus YMR263W, strain SAP30, active compounds read low 1.05 | S. cerevisiae deletion strains, locus YMR307W, strain GAS1, active compounds read low 0.969 and 0.876 | S. cerevisiae deletion strains, locus YNL067W, strain RPL9B, active compounds read low 1.06 | S. cerevisiae deletion strains, locus YNL175C, strain NOP13, active compounds read low 0.999 | S. cerevisiae deletion strains, locus YNL197C, strain WHI3, active compounds read low 0.997 | S. cerevisiae deletion strains, locus YNL224C, strain SQS1, active compounds read low 0.967 | S. cerevisiae deletion strains, locus YNL233W, strain BNI4, active compounds read low 1.05 | S. cerevisiae deletion strains, locus YNL250W, strain rad50, active compounds read low 1.02 | S. cerevisiae deletion strains, locus YNL271C, strain bni1, active compounds read low 1.01 | S. cerevisiae deletion strains, locus YNL298W, strain CLA4, active compounds read low 1.02 | S. cerevisiae deletion strains, locus YNL307C, strain MCK1, active compounds read low 1.02 | S. cerevisiae deletion strains, locus YNR052C, strain pop2, active compounds read low 1 | S. cerevisiae deletion strains, locus YOL006C, strain TOP1, active compounds read low 1.08 | S. cerevisiae deletion strains, locus YOL012C, strain htz1 0.839 | S. cerevisiae deletion strains, locus YOL147C, strain pex11, active compounds read low 1.02 | S. cerevisiae deletion strains, locus YOR061W, strain CKA2, active compounds read low 0.99 | S. cerevisiae deletion strains, locus YOR069W, strain VPS5, active compounds read low 1.01 | S. cerevisiae deletion strains, locus YOR083W, strain WHI5 (second series), active compounds read low 0.957 | S. cerevisiae deletion strains, locus YOR136W, strain idh2, active compounds read low 1.03 | S. cerevisiae deletion strains, locus YOR144C, strain elg1, active compounds read low 1.01 | S. cerevisiae deletion strains, locus YOR184W, strain ser1, active compounds read low 1 | S. cerevisiae deletion strains, locus YOR316C, strain cot1, active compounds read low 1.02 | S. cerevisiae deletion strains, locus YPL055C, strain LGE1, active compounds read low 1.01 | S. cerevisiae deletion strains, locus YPL241C, strain CIN2, active compounds read low 0.995 | S. cerevisiae deletion strains, locus YPR119W, strain clb2, active compounds read low 1.01 | S. cerevisiae deletion strains, locus YPR141C, strain kar3, active compounds read low 1.01 | S. cerevisiae deletion strains, locus YPR163C, strain tif3, active compounds read low 1.01 | S. cerevisiae deletion strains, locus YPR167C, strain met16, active compounds read low 1.01 | S. cerevisiae deletion strains, strain wtn01, active compounds read low 1.02 | S. cerevisiae strains, strain wild type, active compounds read low 1.01
